In PubChem BioAssay one finds composite z-score and z-score data, which are given here for 5 molecules.

Activity calls are given as the source filed them. Unless noted, how the calls were made is not given here.

Experiment [1] in a line: compounds binding Alexa647 anti-His antibody – biochemical, small-molecule microarray, 635 nm fluorescence, artefact control for SMM control protein annotation, primary screen (AID 1128).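 Further: score merges feature fluorescence with signal-to-noise for each printed compound spot.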 The settings on record: higher = more signal.
In experiment [2] the test system is Human papillomavirus type 1a E7 protein (residues 1-88). The experiment is described as follows: HPV1a E7 small-molecule binders, primary screen, biochemical, small-molecule microarray, residues 1-88, 635 nm (AID 1129). To be noted: small-molecule microarray binding, fluorescence 635 nm; higher = more signal.
Experiment [3] addresses Focal adhesion kinase 1 (Homo sapiens) (UniProt Q05397). The experiment is described as follows: PTK2 protein binding on printed compound slides – biochemical, small-molecule microarray, 635/667 nm fluorescence, BSA, DTT, primary screen (AID 1130).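 Further: composite of spot emission at 667 nm and signal to noise over triplicate slides.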 To be noted: 635 nm fluorescence, higher = more signal.
Experiment [4] has as its system Fibrinogen (Alexa647-labelled). Kind of experiment: Alexa647-fibrinogen binding to printed small molecules – biochemical, small-molecule microarray, 635/667 nm fluorescence, artefact control for SMM control-protein annotation, profiling panel (AID 1131).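 Further: z-score merges 667 nm fluorescence with per-spot signal-to-noise over triplicate slides.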 The settings on record: fibrinogen-A647 binding fluorescence, higher = more signal.
For experiment [5], the target named is Follistatin (Homo sapiens) (UniProt P19883). Kind of experiment: FST protein binding to printed compounds – biochemical, small-molecule microarray, 635/667 nm fluorescence, primary screen (AID 1132). The settings on record: 635 nm fluorescence, higher = more signal.
Chain of Follistatin (Homo sapiens) (P19883 whole entry, looked up): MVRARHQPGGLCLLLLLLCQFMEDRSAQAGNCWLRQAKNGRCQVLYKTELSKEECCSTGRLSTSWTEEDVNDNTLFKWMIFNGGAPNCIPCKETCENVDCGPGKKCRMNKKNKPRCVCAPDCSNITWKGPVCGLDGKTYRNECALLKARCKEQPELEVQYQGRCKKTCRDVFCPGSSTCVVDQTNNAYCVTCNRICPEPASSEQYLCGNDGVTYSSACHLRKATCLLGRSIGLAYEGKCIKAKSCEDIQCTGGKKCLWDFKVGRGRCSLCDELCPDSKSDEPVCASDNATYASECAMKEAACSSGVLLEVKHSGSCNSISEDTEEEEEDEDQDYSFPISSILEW
Experiment [6] concerns the target Fibroblast growth factor 2 (Homo sapiens) (UniProt P09038). The experiment is described as follows: basic fibroblast growth factor binding to printed compounds – biochemical, small-molecule microarray, 635/667 nm fluorescence, primary screen (AID 1133). To be noted: FGF2, fluorescence 635/667, higher = more signal.
The nature of experiment [7]: JC-1 mitochondrial potential readout, lung cancer cells – cell-based, A549, JC-1 fluorescence, basal, 24 h, 100 nL, profiling panel (AID 1138).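 Further: A549 lung adenocarcinoma cells under basal conditions with no added stimulus; test concentration not given here.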 To be noted: higher = more signal.
For experiment [8], the system named is Lefty1. The experiment is described as follows: Lefty1 protein binding to printed compounds – biochemical, small-molecule microarray, 635/667 nm fluorescence, primary screen (AID 1139). To be noted: fluorescence 635/667, higher = more signal.
For experiment [9], the system named is wheat germ agglutinin (Triticum aestivum), Alexa647-labelled. The experiment is described as follows: Alexa647-WGA lectin binding to printed small molecules – biochemical, small-molecule microarray, 635/667 nm fluorescence, artefact control for SMM control-protein annotation, profiling panel (AID 1140).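 Further: score merges 667 nm feature emission with signal to noise over triplicate slides.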 To be noted: WGA-A647 binding, 635 nm fluorescence, higher = more signal.

For experiment [10], the target named is Luciferin 4-monooxygenase (Photinus pyralis) (UniProt P08659). Kind of experiment: inhibition of purified Photinus pyralis luciferase – biochemical, luminescence, purified enzyme, 2006 set, primary screen (AID 1141).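 Further: cell-free assay with purified firefly luciferase at 100 ng per well in PBS; test concentration not given here.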 The settings on record: purified firefly luciferase, SteadyGlo luminescence, 30 min; higher = more signal, called active from +8 up or from −8 down.
Chain of Luciferin 4-monooxygenase (Photinus pyralis) (P08659 whole entry, looked up): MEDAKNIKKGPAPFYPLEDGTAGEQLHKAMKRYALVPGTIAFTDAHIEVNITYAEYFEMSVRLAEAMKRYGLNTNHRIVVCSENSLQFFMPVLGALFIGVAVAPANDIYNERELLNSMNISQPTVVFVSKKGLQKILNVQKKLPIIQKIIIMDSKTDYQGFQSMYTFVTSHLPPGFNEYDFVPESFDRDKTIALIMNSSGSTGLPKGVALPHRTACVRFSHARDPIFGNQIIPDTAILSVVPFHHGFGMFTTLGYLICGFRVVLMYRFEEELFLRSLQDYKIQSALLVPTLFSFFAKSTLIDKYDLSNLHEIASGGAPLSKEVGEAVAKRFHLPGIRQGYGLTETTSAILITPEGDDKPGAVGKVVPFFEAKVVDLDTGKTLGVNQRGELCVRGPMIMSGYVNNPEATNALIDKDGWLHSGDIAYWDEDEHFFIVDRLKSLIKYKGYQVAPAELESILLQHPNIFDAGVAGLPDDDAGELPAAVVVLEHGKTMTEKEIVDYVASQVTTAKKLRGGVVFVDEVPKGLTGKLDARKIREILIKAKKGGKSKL

Experiment [11] relates to Wnt5a (protein binding on small-molecule microarray). Kind of experiment: small molecules binding Wnt5a protein – biophysical, small-molecule microarray, 635/667 nm fluorescence, primary screen (AID 1142).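 Further: fluorescence read at 667 nm with signal to noise per printed feature.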 To be noted: 635 nm fluorescence, higher = more signal.
The nature of experiment [12]: ATP-based viability of Huh7 replicon cells – cell-based, CellTiter-Glo luminescence, basal, 48 h, cytotoxicity control for HCV replication inhibitor project, primary screen (AID 1143).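 Further: Huh7 hepatoma cells carrying a hepatitis C replication reporter with no stimulus; test concentration not given here.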 To be noted: higher = more signal, called active from +8 up or from −8 down.
Experiment [13] in a line: Pseudomonas biofilm growth suppression – PAO1 strain, BacTiter-Glo luminescence, LB-PBS, primary screen (AID 1144). The settings on record: P. aeruginosa PAO1 biofilm, 12 h, higher = more signal.
The nature of experiment [14]: basal CRE-LacZ reporter activity in PC12 – cell-based, unstimulated, primary screen (AID 1145). The settings on record: no forskolin, luminescence, 4.5 h, higher = more signal, called active from +8 up or from −8 down.
Experiment [15] can be described thus: forskolin-driven CRE-LacZ activity in PC12 – cell-based, CRE-LacZ reporter, forskolin-stimulated, primary screen (AID 1146).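 Further: PC12 cells with 6xCRE LacZ reporter stimulated by forskolin 10 µM; beta-galactosidase reporter signal reflecting CREB driven transcription.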 The settings on record: luminescence, 4.5 h, higher = more signal, called active from +8 up or from −8 down.
The target in experiment [16] is Streptavidin (Streptomyces avidinii) (UniProt P22629). Kind of experiment: compounds binding control protein streptavidin – biophysical, small-molecule microarray, 635/667 nm fluorescence, artefact control for SMM compound annotation, primary screen (AID 1147).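 Further: signal reflects streptavidin binding to arrayed compounds as a control protein.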 To be noted: higher = more signal.
Chain of Streptavidin (Streptomyces avidinii) (P22629 whole entry, looked up): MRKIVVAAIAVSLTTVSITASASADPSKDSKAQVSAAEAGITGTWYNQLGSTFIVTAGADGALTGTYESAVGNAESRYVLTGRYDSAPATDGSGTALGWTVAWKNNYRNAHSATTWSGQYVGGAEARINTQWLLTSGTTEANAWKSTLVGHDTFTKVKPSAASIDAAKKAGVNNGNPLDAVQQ
The nature of experiment [17]: probe aInhba binding on compound microarray – biochemical, small-molecule microarray, 635/667 nm fluorescence, primary screen (AID 1148).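 Further: score merges 667nm spot fluorescence with signal-to-noise for antibody binding to printed compounds.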 To be noted: higher = more signal.
Experiment [18] concerns the target Torsin-1A (Homo sapiens) (UniProt O14656). Kind of experiment: TOR1A wild-type binding on microarray – cell lysate, small-molecule microarray, lysate, 635/667 nm, primary screen (AID 1149). The settings on record: COS7 hTOR1A-WT lysate, 635 nm fluorescence, higher = more signal.
The target is the same in experiment [19]. Kind of experiment: torsin A mutant lysate binding on microarrays – cell lysate, small-molecule microarray, COS7 lysate, 635/667 nm fluorescence, primary screen (AID 1150).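 Further: score pools 667 nm emission and signal to noise measuring lysate protein binding.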 The settings on record: COS7 hTOR1A mutant lysate, 635 nm fluorescence, higher = more signal.
The subject of experiment [20] is Sonic hedgehog protein (Shh). Kind of experiment: Sonic hedgehog microarray binding compounds – biochemical, small-molecule microarray, 635/667 nm fluorescence, primary screen (AID 1151).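 Further: Shh protein binding to compounds spotted on small-molecule microarray slides; score combines spot fluorescence intensity with signal-to-noise across triplicate slides.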 To be noted: 635 nm fluorescence, higher = more signal.

Chain of Focal adhesion kinase 1 (Homo sapiens) (Q05397 whole entry, looked up): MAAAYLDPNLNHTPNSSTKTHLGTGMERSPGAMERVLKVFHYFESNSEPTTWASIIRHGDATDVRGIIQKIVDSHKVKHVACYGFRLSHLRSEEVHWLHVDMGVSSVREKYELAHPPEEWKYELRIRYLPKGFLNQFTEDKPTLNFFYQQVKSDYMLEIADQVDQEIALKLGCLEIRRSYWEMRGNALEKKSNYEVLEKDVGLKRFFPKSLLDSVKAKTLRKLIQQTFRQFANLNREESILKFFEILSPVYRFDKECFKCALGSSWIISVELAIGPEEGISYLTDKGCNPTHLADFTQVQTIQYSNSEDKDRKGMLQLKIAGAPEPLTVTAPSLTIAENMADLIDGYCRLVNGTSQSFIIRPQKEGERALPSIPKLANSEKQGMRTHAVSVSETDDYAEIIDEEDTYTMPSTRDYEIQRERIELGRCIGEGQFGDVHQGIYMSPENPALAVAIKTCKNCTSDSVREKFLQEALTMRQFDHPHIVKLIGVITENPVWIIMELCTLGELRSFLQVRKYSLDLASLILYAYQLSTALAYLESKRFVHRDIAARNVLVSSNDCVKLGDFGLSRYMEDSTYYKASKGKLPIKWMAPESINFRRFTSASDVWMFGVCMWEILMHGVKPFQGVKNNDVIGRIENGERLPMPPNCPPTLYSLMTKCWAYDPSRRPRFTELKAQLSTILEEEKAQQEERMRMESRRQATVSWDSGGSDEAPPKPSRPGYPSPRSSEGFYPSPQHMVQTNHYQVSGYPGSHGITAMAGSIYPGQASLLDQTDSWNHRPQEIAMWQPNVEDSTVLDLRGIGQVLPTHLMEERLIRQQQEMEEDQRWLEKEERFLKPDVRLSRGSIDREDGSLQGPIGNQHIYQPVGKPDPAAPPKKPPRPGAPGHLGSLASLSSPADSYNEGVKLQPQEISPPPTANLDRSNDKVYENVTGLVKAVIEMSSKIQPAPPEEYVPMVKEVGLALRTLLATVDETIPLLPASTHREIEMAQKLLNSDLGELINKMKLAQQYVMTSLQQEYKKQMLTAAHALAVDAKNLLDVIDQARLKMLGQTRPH
Chain of Fibroblast growth factor 2 (Homo sapiens) (P09038 whole entry, looked up): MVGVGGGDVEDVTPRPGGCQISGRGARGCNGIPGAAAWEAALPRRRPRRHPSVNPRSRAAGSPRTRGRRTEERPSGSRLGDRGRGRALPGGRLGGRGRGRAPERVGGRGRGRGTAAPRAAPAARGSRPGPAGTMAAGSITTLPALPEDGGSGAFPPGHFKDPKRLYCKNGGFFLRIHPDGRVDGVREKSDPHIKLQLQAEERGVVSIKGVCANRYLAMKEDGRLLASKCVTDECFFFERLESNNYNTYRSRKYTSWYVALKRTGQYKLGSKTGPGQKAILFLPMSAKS
Chain of Torsin-1A (Homo sapiens) (O14656 whole entry, looked up): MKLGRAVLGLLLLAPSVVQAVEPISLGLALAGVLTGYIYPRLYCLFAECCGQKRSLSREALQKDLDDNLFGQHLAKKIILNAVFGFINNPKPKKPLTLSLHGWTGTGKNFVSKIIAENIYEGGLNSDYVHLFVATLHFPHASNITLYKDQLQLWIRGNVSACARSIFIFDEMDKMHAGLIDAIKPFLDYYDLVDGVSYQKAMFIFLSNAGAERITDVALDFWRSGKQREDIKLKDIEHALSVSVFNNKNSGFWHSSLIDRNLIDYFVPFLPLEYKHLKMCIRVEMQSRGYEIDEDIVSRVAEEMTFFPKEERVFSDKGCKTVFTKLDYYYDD

`CN(C)C(=O)[C@]1(Cc2ccccc2CN=[N+]=[N-])N=C(c2ccc(OCCCO)cc2)O[C@@H]1c1ccccc1CN=[N+]=[N-]`: the composite z-score in experiment [1] was determined as 1.17; in experiment [2], 1.25; in experiment [3], 0.44; in experiment [4], 0.969; in experiment [5], 1.28; in experiment [6], 0.355. Also, the composite z-score is 1.06 in [8]; 1.09 in experiment [9]; 0.49 in experiment [11]; 0.61 in [16]; 0.461 in experiment [17]; 1.14 in experiment [18]. The figures for the composite z-score in experiment [19] and in experiment [20] were 0.917 and 1.11, respectively. Besides, the z-score was 0.0653 in experiment [7]; -0.554 (inactive) in experiment [10]; -5.26 (inactive) in experiment [12]; -0.611 (inactive) in experiment [13]; 1.31 (inactive) in experiment [14]; -0.394 (inactive) in [15].
Turning to `CCCCCN1CC=CC23O[C@@H]4/C=C\CCCOC(=O)C4[C@H]2C(=O)N(C(CO)C(C)C)[C@@H]3C1=O` (stereo not given in full), the composite z-score in [1] was -0.208; in experiment [2], -0.376; in experiment [3], -0.295; in experiment [4], -0.796; in experiment [5], 0.0945; in experiment [6], -0.603. Moreover, the composite z-score is 0.418 in [8]; 0.869 in [9]; 0.175 in experiment [11]; -0.739 in experiment [16]; -0.128 in experiment [17]; -0.731 in experiment [18]. For the same molecule, the composite z-score is -0.436 in experiment [19] and 0.976 in experiment [20]. The z-score in experiment [7] is -0.46; in [10], 0.451 (inactive); in [12] it was -0.0623 (inactive); in experiment [13], -1.6 (inactive); in experiment [14], -0.899 (inactive); in experiment [15] it was 0.373 (inactive).
Regarding `COC(=O)[C@@]1(Cc2ccc(F)cc2)[C@@H]2[C@@H](CC(=O)[C@H]2CC(=O)C(=O)N(C)C)CN1C(=O)c1ccccc1`, the composite z-score in experiment [1] was 1.49; in experiment [2], 1.24; in experiment [3], 0.138; in [4], 1.01; in experiment [5], 0.959; in experiment [6], -0.213. The composite z-score is -0.198 in [8]; 1.22 in experiment [9]; 0.618 in experiment [11]; 1.91 in [16]; 0.242 in experiment [17]; 0.447 in experiment [18]. Also, the figures for the composite z-score in experiment [19] and in experiment [20] were 0.884 and -0.552, respectively. Also, the z-score was 0.432 in experiment [7]; 1.28 (inactive) in [10]; -2.42 (inactive) in experiment [12]; 0.215 (inactive) in [13]; 0.576 (inactive) in experiment [14]; 0.245 (inactive) in experiment [15].
For `CC(C)(C)OC(=O)CC[C@@]12N=C(c3ccc(OCCCO)cc3)O[C@@H]1c1ccccc1N(CCS(=O)(=O)c1ccccc1)C2=O`, the composite z-score was found to be 2.03 in [1]; 1.19 in experiment [2]; 0.412 in experiment [3]; 0.129 in experiment [4]; 1.3 in experiment [5]; 0.109 in [6]. In addition, the composite z-score is 0.644 in [8]; 0.653 in [9]; 0.251 in [11]; 0.901 in [16]; 0.0737 in experiment [17]; -0.0101 in [18]. The composite z-score is 0.537 in experiment [19] and 1.27 in [20]. For the same molecule, the z-score in [7] was 0.84; in [10] it was -7.46 (inactive); in experiment [12], -3.45 (inactive); in experiment [13] it was 0.114 (inactive); in [14], -0.389 (inactive); in experiment [15] it was -1.71 (inactive).
On to `COCCCN1C(=O)[C@@]2(c3ccc([N+](=O)[O-])cc3)CC(=O)N(C3CCCCC3)[C@@H]2c2ccc(CO)cc21`, for which the composite z-score in [1] was 0.245; in experiment [2], -0.62; in experiment [3] it was -0.101; in experiment [4], -0.538; in [5] it was 1.14; in experiment [6] it was 0.594. Moreover, the composite z-score was 0.655 in experiment [8]; -0.0848 in experiment [9]; -0.0976 in experiment [11]; -0.226 in [16]; -0.214 in experiment [17]; 0.0116 in experiment [18]. Further, the composite z-score in [19] was -0.289; in experiment [20], 1.41. Moreover, the z-score in experiment [7] is -0.39; in experiment [10] it was -0.302 (inactive); in experiment [12], -0.253 (inactive); in [13] it was 0.0798 (inactive); in experiment [14] it was -0.761 (inactive); in [15] it was -0.593 (inactive).
